# PubChem BioAssay (EPA / NIEHS)
# Calls of active or inactive are those of the source. The calls were made as follows: active = hit-call score of the fitted dose curve at least 0.9, where 1 is the maximum; inactive = score below 0.9.
# Experiment: ATG_RORE_CIS: Attagene CIS-FACTORIAL HepG2 Assay for human RAR-related Orphan Receptor Element (RORE) (AID 2282959)
# Details: HepG2 Attagene cis-factorial RORE reporter, mRNA; actives raise or lower the signal
# Method in brief: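 A 24-hour exposure of transfected HepG2 hepatoma cells precedes RNA isolation and reporter RT-PCR. Labeled products are digested with HpaI and resolved by capillary electrophoresis, with gain or loss of signal scored relative to DMSO.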
Compound,outcome,AC50
CN(C)N=O,inactive,–
Cc1ccc(N)cc1Cl,inactive,–
BrCCBr,inactive,–
CC(C)(OO)c1ccccc1,inactive,–
CC(C)(C)c1cc(O)ccc1O,–,54.6 µM (active)
CC(C)c1cccc(C(C)C)c1O,inactive,–
O=[N+]([O-])c1ccc(O)c([N+](=O)[O-])c1,inactive,–
CC1(C)CCC(Cc2ccc(Cl)cc2)C1(O)Cn1cncn1 (configuration not stated),inactive,–
COC[C@H](C)N(C(=O)CCl)c1c(C)csc1C,inactive,–
CCOC(=O)Nc1cccc(OC(=O)Nc2ccccc2)c1,inactive,–
ClCc1ccccn1,inactive,–
CCCCP(CCCC)CCCC,inactive,–
O=C(Cl)c1ccc(Cl)cc1,inactive,–
O=P(O)(O)CN(CP(=O)(O)O)CP(=O)(O)O,inactive,–
ClCCBr,inactive,–
Oc1ccc(-c2ccccc2)cc1,–,162 µM (active)
CCOP(=O)(CN(CCO)CCO)OCC,inactive,–
Cc1ccccc1N,inactive,–
CC(=[OH+])/C=C(/C)[O-].CC(=[OH+])/C=C(/C)[O-].CC(=[OH+])/C=C(/C)[O-].[Fe],inactive,–
Fc1ccc(C2(Cn3cncn3)OC2c2ccccc2Cl)cc1 (configuration not stated),inactive,–
O=[N+]([O-])c1c(Cl)c(Cl)cc(Cl)c1Cl,inactive,–
C=C(C)C(=O)[O][Sn]([CH2]CCC)([CH2]CCC)[CH2]CCC,inactive,–
Cc1cc(Cl)ccc1O[C@H](C)C(=O)O,inactive,–
CCC(C)c1cccc(C(C)CC)c1O (configuration not stated),inactive,–
O=c1[nH]c(=O)[nH]c(=O)[nH]1,inactive,–
C1CCC(NC2CCCCC2)CC1,inactive,–
O=C/C=C/c1ccccc1,inactive,–
